This is part of a sample that, as a whole, favours compounds with a hit. Of some 83,000 tested, about 20% had one in any assay.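 Negative percent growth values reflect cell death: -40 means 40% of the cells present at the start died, and -100 means all died.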 Values without a mark were called inactive. Calls of active or inactive are those of the source. The calls were made as follows: active = growth percent below 10; inactive = the rest.
Experiments:
Assay in all cases: NCI-60 one-dose screen, 48 h (100 = growth as untreated, 0 = no growth, -100 = all killed)
HT29 colon = details: 10 µM unless noted
SNB-75 CNS = details: 10 µM unless noted
SNB-19 CNS = details: 10 µM unless noted
U251 CNS = details: 10 µM unless noted
PC-3 prostate = details: 10 µM unless noted
SK-MEL-5 melanoma = details: 10 µM unless noted
UACC-62 melanoma = details: 10 µM unless noted
LOX IMVI melanoma = details: 10 µM unless noted
SK-MEL-28 melanoma = details: 10 µM
SK-MEL-2 melanoma = details: 10 µM unless noted

| Compound | growth (HT29 colon) | growth (SNB-75 CNS) | growth (SNB-19 CNS) | growth (U251 CNS) | growth (PC-3 prostate) | growth (SK-MEL-5 melanoma) | growth (UACC-62 melanoma) | growth (LOX IMVI melanoma) | growth (SK-MEL-28 melanoma) | growth (SK-MEL-2 melanoma) |
| --- | --- | --- | --- | --- | --- | --- | --- | --- | --- | --- |
| COc1ccc(/C=C/C(=O)c2ccc(Nc3nc(NCCO)nc(Nc4ccc(Cl)cc4)n3)cc2)cc1 | 40% | 61.2% | 85% | 53.4% | 50.6% | 66.9% | 69.7% | 61.6% | 79.2% | 98.1% |
| Cc1ccc(N=NC2C(=O)N(c3ccc(Cl)cc3)N(c3ccc(Cl)cc3)C2=O)cc1 | 104% | 84.1% | 91.1% | 99% | 93.4% | 91.6% | 92.4% | 96.6% | 99.1% | 105% |
| COc1ccc(C2c3ccc4ccccc4c3Oc3ncn(CCCn4ccnc4)c(=N)c32)cc1OC (stereo not given) | 20.7% | 84.4% | 79.2% | 61% | 52.6% | 63.7% | 69.1% | 35.9% | 68.2% | 81.4% |
| O=C(c1ccccc1)N(CCc1ccc(Cl)cc1)C(=S)N(C(=O)c1ccccc1)c1ccccc1 | 104% | 104% | 109% | 97% | 85.7% | 95.9% | 94.5% | 81.5% | 119% | 117% |
| O=[N+]([O-])c1cc2c(ccc3occc32)o1 | 11.8% | 31.7% | 49.4% | 48.7% | 66.7% | -77% (active) | 20.5% | -36.3% (active) | -63.5% (active) | -46% (active) |
| NCCCNc1nc2ccccc2c2c(=O)c3cc(F)ccc3sc12 | -50.9% (active) | 25% | 44.4% | -56.1% (active) | 18.9% | 76.4% | -76.1% (active) | -92.1% (active) | 0.2% (active) | 50.6% |
| O=C(c1nc2ccccc2[nH]1)C1C(c2ccc(F)cc2)C2CC3CCCCC3N2[C@@]12C(=O)Nc1ccc(Cl)cc12 (stereo not given in full) | 24.9% | 36.7% | 54.1% | 51.2% | 35.4% | 47.3% | 55.1% | 46% | 61% | 65.8% |
| Clc1ccc(Oc2ccc(Nc3ncnc4onc(-c5ccccc5)c34)cc2)c(Cl)c1 | 84.2% | 83.5% | 106% | 102% | 94.2% | 93.4% | 81% | 98.4% | 102% | 104% |
| O=C(Nc1ccc(N2CCNCC2)cc1)c1[nH]ncc1Nc1ncnc2sc3c(c12)CCC3 | -67.3% (active) | -99.5% (active) | -99.5% (active) | -96.5% (active) | -83.6% (active) | -97.4% (active) | -85.1% (active) | -91.4% (active) | -84.7% (active) | 4.15% (active) |
| CCOc1cc(Cl)c(C(C)NC(=O)c2cccc(OC)c2)cc1OCC (stereo not given) | -39.4% (active) | 7.33% (active) | 84.2% | 22.5% | 6.15% (active) | -96.8% (active) | -76% (active) | -68.9% (active) | -44.6% (active) | 34.9% |
| COc1cccc(C(=O)NC(c2ccc(C)cc2)c2cc(Cl)c3cccnc3c2O)c1 (stereo not given) | 24.1% | 28.8% | 12.5% | 3.81% (active) | 22.8% | -56.8% (active) | -20% (active) | 6.79% (active) | 44% | 22.8% |
| Cc1[nH]c2ccccc2c(=O)c1CC=C(Cl)Cl | -59.8% (active) | 63.1% | 56.7% | 18.9% | 43.6% | 72.2% | 63.9% | 3.09% (active) | 74.8% | 46.2% |
| CCCCN1CCN(c2ccc3nc(-c4ccc5nc(-c6ccc(OCC)cc6)[nH]c5c4)[nH]c3c2)CC1 | 21.4% | 60% | 85.3% | 60.5% | 56.7% | 49.3% | 59.9% | -81% (active) | 61.6% | 86.6% |
| COc1ccc(Cn2c(Br)c3c(c2Br)-c2nc(N)sc2CC3)cc1 | 16.8% | 38.2% | 66.9% | 36.5% | 56.6% | 15.1% | 27.5% | 35.7% | 46.1% | 22% |

Source: PubChem BioAssay (NCI)
